In all, about 5,500 compounds went through this assay and about 2,000 (36%) were called active. Inconclusive results (about 18%) are left out. Cut-off read from the data, not from the text of the source: active = normalized growth mostly below about 0.91 (no sharp cut-off); inconclusive = no clear call, values can overlap the other calls; inactive = mostly above about 0.92. The list shows a part of the results.
Assay: chemical genetic growth profiling, strain panel (AID 1159580);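 note: tested at 20 µM; growth read once vehicle control cultures reached saturation at 30 °C; 1 = growth at the plate median or of vehicle wells; lower values mean less growth of the strain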
Conditions: growth OD

Measured: normalized growth

OC(CNCCc1cccs1)COc1ccccc1 (stereo not given)
inactive: S. cerevisiae deletion strains, locus YAL013W, strain DEP1, active compounds read low 0.995 | S. cerevisiae deletion strains, locus YBR229C, strain ROT2, active compounds read low 0.987 | S. cerevisiae deletion strains, locus YCL061C, strain MRC1, active compounds read low 0.994 | S. cerevisiae deletion strains, locus YDL101C, strain DUN1, active compounds read low 0.999 | S. cerevisiae deletion strains, locus YDL134C, strain PPH21, active compounds read low 0.986 | S. cerevisiae deletion strains, locus YDR150W, strain NUM1, active compounds read low 0.976 | S. cerevisiae deletion strains, locus YEL061C, strain CIN8, active compounds read low 0.998 | S. cerevisiae deletion strains, locus YGR078C, strain PAC10, active compounds read low 0.989 | S. cerevisiae deletion strains, locus YHR030C, strain SLT2, active compounds read low 0.934 | S. cerevisiae deletion strains, locus YHR087W, strain rtc3, active compounds read low 0.998 | S. cerevisiae deletion strains, locus YJR043C, strain POL32, active compounds read low 0.994 | S. cerevisiae deletion strains, locus YJR075W, strain HOC1, active compounds read low 1.01 | S. cerevisiae deletion strains, locus YKL190W, strain CNB1, active compounds read low 0.982 | S. cerevisiae deletion strains, locus YLR039C, strain RIC1, active compounds read low 0.944 | S. cerevisiae deletion strains, locus YLR058C, strain SHM2 (second series), active compounds read low 0.991 | S. cerevisiae deletion strains, locus YLR085C, strain ARP6, active compounds read low 1.08 | S. cerevisiae deletion strains, locus YLR262C, strain YPT6, active compounds read low 0.831 | S. cerevisiae deletion strains, locus YML094W, strain GIM5, active compounds read low 1.06 | S. cerevisiae deletion strains, locus YMR219W, strain ESC1, active compounds read low 1 | S. cerevisiae deletion strains, locus YMR263W, strain SAP30, active compounds read low 0.99 | S. cerevisiae deletion strains, locus YMR307W, strain GAS1, active compounds read low 1.13 | S. cerevisiae deletion strains, locus YNL153C, strain GIM3, active compounds read low 0.995 | S. cerevisiae deletion strains, locus YNL298W, strain CLA4 (second series), active compounds read low 0.964 | S. cerevisiae deletion strains, locus YNL322C, strain KRE1, active compounds read low 1 | S. cerevisiae deletion strains, locus YNR030W, strain Alg12, active compounds read low 1 | S. cerevisiae deletion strains, locus YOL006C, strain TOP1, active compounds read low 0.939 | S. cerevisiae deletion strains, locus YPL055C, strain LGE1, active compounds read low 1.03 | S. cerevisiae deletion strains, locus YPL241C, strain CIN2, active compounds read low 1.02 | S. cerevisiae deletion strains, locus YPR135W, strain CTF4, active compounds read low 0.949 | S. cerevisiae strains, strain wild type, active compounds read low 0.967

— PubChem BioAssay AID1159580 (chemical genetic matrix, 2015)
